Assay outcomes (PubChem BioAssay)
MCF10A rerep = DNA re-replication induction in MCF 10a cells; MCF 10A DNA re-replication, Hoechst nuclear intensity, 48 h; Potency, µM (series often up to 46.1 µM), for the others: at the top dose activity, positive = re-replication, most hits filed as activators; hit rate 2.9% among 350,000; AID 624296; also: potency is read from the fitted curve at half-maximal effect; % of control where 0% means no effect; nearly all actives have a fitted effect of over 50% in size
S2 tox = cell viability loss in ATXN counter-screen; S2 cells (HEK-293 line with an ATXN2-luciferase reporter) viability, CellTiter-Fluor protease fluorescence, 24 h; Potency, µM (series often up to 56.7 µM), hits mostly cytotoxic; hit rate 0.49% among 400,000; AID 651635; also: potency is read from the fitted curve at half-maximal effect; nearly all actives have a fitted effect of over 40% in size
SW480 rerep = DNA re-replication induction in SW480 cells; hit rate 1.8% among 340,000; SW480 DNA re-replication, Hoechst DNA content imaging, 48 h; Potency, µM (titrated, usually from 46.1 µM), without a hit: at the highest dose re-replication activation, actives largely listed as activators; also: potency is read from the fitted curve at half-maximal effect; % of control where 0% means no effect; nearly all actives have a fitted effect of over 55% in size
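First, 250 cells per well were seeded. Next, compound or vehicle (23 nL) was pinned in, plates sat 48 hr at 37 C. Finally Hoechst was added for 40 min before fluorescence scanning.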
PINK1 modulator = PINK1 expression modulation; PINK1 immunofluorescence, high-content cytometry, 24 h; Potency, µM (titrated, usually from 76.6 µM), for the others: top-dose activation (PINK1 increase), most hits filed as activators; hit rate 0.2% among 410,000; AID 624263; active = well fitted activation curve with a large enough effect; inconclusive = small, poorly fitted or top-dose-only effect; cell line not stated here; also: potency is read from the fitted curve at half-maximal effect; % of control where 0% means no effect; nearly all actives have a fitted effect of over 65% in size
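Readout is PINK1 immunofluorescence, quantified alongside mitochondrial, cell and nuclear markers by laser-scanning microplate cytometry. Cells from a stable line were exposed to compound titrations (5 concentrations) for 24 hours, with CCCP controls.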
ATXN2 expr inh = ATXN2 expression inhibition. HEK-293 ATXN2-luciferase reporter, luminescence, 24 h. Potency, µM (highest dose often 57 µM), for inactives: top-dose activity change, negative = inhibition, usual class: inhibitors. hit rate 0.72% among 360,000; also: potency is read from the fitted curve at half-maximal effect; % is scaled to controls: 0 for no effect and ±100 for the full control effect; nearly all actives have a fitted effect of over 55% in size
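ATXN2-luciferase reporter cells (luciferase flanked by upstream and downstream ATXN2 gene portions) were treated 24 h at 37 °C with compounds at up to 57 uM. SteadyGlo luminescence gave expression; GF-AFC fluorescence gave viability.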
IL1B secr inh = inflammasome signaling inhibition, IL-1 beta readout; activity change, % at 57.5 µM; hit rate 4.7% among 360,000; THP-1 LPS/ATP IL-1B secretion, AlphaLISA, 16 h; active compounds read low; in the data active = activity change below about -50%; inconclusive = mostly about -30% to -49%; also: % is scaled to controls: 0 for no effect and ±100 for the full control effect
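Secreted IL-1B measured by AlphaLISA bead assay after 16 h compound exposure of THP-1 cells; compounds (final up to 57.5 uM) added 1 h before LPS (250 ng/mL) and ATP (1.25 mM) stimulation; lower signal means less secretion.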
* marks the source's active call; other numbers are inactive results; [ ] = remark or other dose. This is a sample that favours compounds with a hit; in the whole collection about 7.1% have one here. Unless noted, calls follow the shape of the dose curve; as a rule, active = well fitted curve in the direction sought with a large enough effect; inconclusive = small, poorly fitted or top-dose-only effect, or another doubt; inactive = no such curve, though single readings can be large; an effect the other way counts as inactive or inconclusive.

N#Cc1c(Nc2ccccc2Cl)s[nH]c1=O was read as MCF10A rerep inconclusive, S2 tox inactive, SW480 rerep inconclusive, PINK1 modulator 3%, ATXN2 expr inh -11% and IL1B secr inh -59*.
`COc1ccc(NC(=O)CCS(=O)(=O)c2nc(-c3cccs3)cc(C(F)(F)F)n2)cc1` gave PINK1 modulator 5%.
Cc1cc(C)nc(NC(=O)c2c(F)c(F)c(F)c(C(=O)Nc3cc(C)cc(C)n3)c2F)c1 was read as MCF10A rerep 8.2µM*, S2 tox inconclusive, SW480 rerep inconclusive, PINK1 modulator 0%, ATXN2 expr inh -36% and IL1B secr inh -69*.
`COc1ccccc1/C=C/CN1CCCC(CO)(Cc2cccc(Cl)c2)C1` (stereo unspecified) gave MCF10A rerep inconclusive, S2 tox inactive, SW480 rerep inconclusive, PINK1 modulator -1%, ATXN2 expr inh inconclusive and IL1B secr inh -70*.
For CCOC(=O)C1(CCC(=O)OCc2ccccc2)CCCCC1=O (stereo unspecified) the results were MCF10A rerep -5%, S2 tox inactive, SW480 rerep -1%, PINK1 modulator 5%, ATXN2 expr inh 8% and IL1B secr inh -9.
For Cc1ccc(C)c(-c2[nH]ncc2CN2CCCC(CO)(Cc3ccccc3C)C2)c1 (stereo unspecified) the results were MCF10A rerep inconclusive, S2 tox inactive, SW480 rerep -1%, PINK1 modulator 6%, ATXN2 expr inh -33% and IL1B secr inh -80*.
Screening COCCn1c(SCC(=O)Nc2cccnc2Cl)nc2cc(Cl)ccc2c1=O returned MCF10A rerep 8%, S2 tox inactive, SW480 rerep -3%, PINK1 modulator 2%, ATXN2 expr inh -8% and IL1B secr inh -11.
For COc1cccc(C(=O)Nc2ccc3nc(SCC(=O)N4CCOCC4)sc3c2)c1 the results were PINK1 modulator 2%.
`CCc1ccc(CN2CCC(n3nccc3NC(=O)c3ccc4c(c3)OCO4)CC2)cc1` gave MCF10A rerep inconclusive, S2 tox inactive, SW480 rerep -3%, PINK1 modulator 0%, ATXN2 expr inh -13% and IL1B secr inh -56*.
Screening O=C(CSC1=NCCN1)Nc1ccccc1[N+](=O)[O-] returned MCF10A rerep inconclusive, S2 tox inactive, SW480 rerep -4%, PINK1 modulator -1% and IL1B secr inh -119*.
`O=C(Nc1ccc2c(c1)OCCO2)c1cc(-c2ccccc2)nc2ccccc12` gave MCF10A rerep 19%, S2 tox inactive, SW480 rerep 1%, PINK1 modulator 1%, ATXN2 expr inh -21% and IL1B secr inh -19.
CC1(C)S[C@@H]2[C@H](NC(=O)Cc3ccccc3)C(=O)N2[C@H]1C(=O)O (tested in a mixture with another compound) was read as S2 tox inactive and ATXN2 expr inh 8%.
Screening N#CC1=C(N)Oc2n[nH]c(-c3cccnc3)c2C1c1ccc([N+](=O)[O-])o1 (stereo unspecified) returned MCF10A rerep inconclusive, S2 tox inconclusive, SW480 rerep inconclusive, PINK1 modulator 0%, ATXN2 expr inh -23% and IL1B secr inh -97*.
For CCOC(=O)c1c(C)[nH]c(C)c1C(=O)COC(=O)/C=C/c1cccc(F)c1 the results were MCF10A rerep -3%, S2 tox inactive, SW480 rerep 4%, PINK1 modulator 2%, ATXN2 expr inh 3% and IL1B secr inh -15.
Screening COCCn1c(-c2ccccc2)csc1=Nc1cccnc1 returned MCF10A rerep inconclusive, S2 tox inactive, SW480 rerep inconclusive, PINK1 modulator -1%, ATXN2 expr inh -36% and IL1B secr inh -11.
Cc1ccc(CN(C)C(=O)C2CCN(C(=O)Nc3ccccc3)CC2)o1 was read as MCF10A rerep 8%, S2 tox inactive, SW480 rerep -156%, PINK1 modulator 4%, ATXN2 expr inh -11% and IL1B secr inh 10.
For Cc1ccc(-n2c(-c3ccccc3)c[n+]3c2CCC3)cc1 the results were MCF10A rerep 12%, S2 tox inconclusive, SW480 rerep 1%, PINK1 modulator 0%, ATXN2 expr inh -2%[11.3 µM] and IL1B secr inh -73*.
Screening O=C(CSc1nc2ccccc2c(=O)n1-c1ccccc1)N1CCCc2ccccc21 returned MCF10A rerep 24%, S2 tox inactive, SW480 rerep 5%, PINK1 modulator -1%, ATXN2 expr inh -12% and IL1B secr inh -17.
COCCCNc1c2c3c(cccc3[nH]c1=O)C(=O)c1ccccc1-2 was read as MCF10A rerep 15µM*, SW480 rerep 18µM*, PINK1 modulator 7%, ATXN2 expr inh -38% and IL1B secr inh 13.
Screening COc1ccc(C2C(C(C)=O)=C(O)C(=O)N2c2nccs2)cc1OC (stereo unspecified) returned MCF10A rerep 6%, S2 tox inactive, SW480 rerep 0%, PINK1 modulator 1%, ATXN2 expr inh -3% and IL1B secr inh 13.
COc1ccc(-c2ccc3c(N)c(C(=O)c4cccc(OC)c4)sc3n2)cc1 was read as MCF10A rerep 21µM*, S2 tox inconclusive, SW480 rerep inconclusive, PINK1 modulator inconclusive, ATXN2 expr inh -5% and IL1B secr inh 0.
CCCn1c(NCc2c[nH]c3ccccc23)nc2ccccc21 was read as MCF10A rerep 2%, S2 tox inconclusive, SW480 rerep 3%, PINK1 modulator -4%, ATXN2 expr inh 5% and IL1B secr inh -52*.
Screening CC(C)(C)C(=O)Nc1sc2c(c1-c1nc3ccccc3[nH]1)CCCC2 returned MCF10A rerep 13µM*, S2 tox inactive, SW480 rerep 2%, PINK1 modulator 14%[38.3 µM], ATXN2 expr inh -23% and IL1B secr inh -1.
`C/C(=C\c1ccco1)CN1CCOc2ccc(C(C)(O)COc3ccccc3)cc2C1` (stereo unspecified) gave S2 tox inactive and PINK1 modulator 0%.
For CCCn1nc([N+](=O)[O-])c(C(C#N)c2nc3ccccc3s2)c(Cl)c1=O (stereo unspecified) the results were MCF10A rerep inconclusive, S2 tox inactive, SW480 rerep 1.3µM*, PINK1 modulator inconclusive, ATXN2 expr inh -1% and IL1B secr inh -102*.
For Cc1ccc(Cn2c(CN3CCC(C(=O)O)CC3)cc3ccccc32)cc1 the results were PINK1 modulator 1%.
Screening O=C(/C=C/Nc1ccccc1)c1ccc(Cl)cc1Cl returned MCF10A rerep 23%, S2 tox inactive, SW480 rerep 0%, PINK1 modulator 3% and IL1B secr inh -11.
COc1ccc(CCn2c(=N)c(C(=O)NC3CCCCC3)cc3c(=O)n4ccccc4nc32)cc1 was read as MCF10A rerep inconclusive, S2 tox inconclusive, SW480 rerep inconclusive, PINK1 modulator 6%, ATXN2 expr inh -8% and IL1B secr inh -13.
`CCCCC(C(=O)NC(C)(C)C)N(Cc1ccccc1Cl)C(=O)c1snc(C(N)=O)c1N` (stereo unspecified) gave MCF10A rerep inconclusive, S2 tox inconclusive, SW480 rerep -3%, PINK1 modulator 16%, ATXN2 expr inh -34% and IL1B secr inh 14.
